Assay in all cases: DAPPL (digital affinity profiling via proximity ligation, sequencing); 10 mM Tris-HCl pH 7.5, 50 mM NaCl, 1 mM DTT, 4% glycerol, room temperature, 30 min; GST-TFs on glutathione beads, 16-mer random dsDNA library, 0.1% formaldehyde crosslink after washing; high values mean tight binding
The target in one assay is T1, FEV (Homo sapiens, UniProt Q99581 1-238).
T1 sequence: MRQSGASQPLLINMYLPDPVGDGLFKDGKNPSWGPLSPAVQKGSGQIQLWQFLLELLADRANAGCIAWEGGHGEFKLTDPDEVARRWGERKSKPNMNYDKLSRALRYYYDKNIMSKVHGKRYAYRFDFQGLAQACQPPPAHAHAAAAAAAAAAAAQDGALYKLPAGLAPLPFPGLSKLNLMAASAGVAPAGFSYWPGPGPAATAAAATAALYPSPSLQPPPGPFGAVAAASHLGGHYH
Conditions: protein: recombinant; tags: N-terminal GST; dsDNA, one strand shown. Put shortly: (§1)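 Binding signal is each hexamer's read frequency for a factor divided by its frequency in the tag-only sample. The factors were GST-fused human transcription factors from yeast, captured on glutathione beads, DNA-barcoded and pooled with that sample. Pools were incubated with 200 nmole of a random double-stranded 16-mer DNA library in Tris/NaCl/DTT/glycerol buffer at room temperature for 30 min, then washed, crosslinked with 0.1% formaldehyde, proximity-ligated with BsaI/T4 ligase (1 h, 37 °C), PCR-amplified and sequenced on an Illumina NextSeq500.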

For another assay, the target named is ETV5 (Homo sapiens, UniProt P41161 1-510). Conditions: protein: recombinant; tags: N-terminal GST; dsDNA, one strand shown. The method, boiled down:
as §1

The next assay has as its target HSF1 (Homo sapiens, UniProt Q00613 1-529). The following applies: protein: recombinant; tags: N-terminal GST; chain copies: 3; dsDNA, one strand shown. The method, boiled down:
as §1

The target in another assay is T2, SPIC (Homo sapiens, UniProt Q8N5J4 1-248).
T2 sequence: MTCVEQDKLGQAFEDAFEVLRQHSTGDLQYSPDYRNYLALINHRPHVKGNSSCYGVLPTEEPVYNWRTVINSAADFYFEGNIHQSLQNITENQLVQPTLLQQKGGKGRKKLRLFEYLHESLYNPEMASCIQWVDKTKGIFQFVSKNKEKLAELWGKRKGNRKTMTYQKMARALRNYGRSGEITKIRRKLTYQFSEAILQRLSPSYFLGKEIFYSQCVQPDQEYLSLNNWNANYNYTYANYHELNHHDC
The following applies: protein: recombinant; tags: N-terminal GST; dsDNA, one strand shown. The method, boiled down: as §1

Another assay deals with ELF4 (Homo sapiens, UniProt Q99607 1-663). The following applies: protein: recombinant; tags: N-terminal GST; dsDNA, one strand shown. The method, boiled down:
as §1

In a further assay the target is T3, ELK4 (Homo sapiens, UniProt P28324-2 1-405).
T3 sequence: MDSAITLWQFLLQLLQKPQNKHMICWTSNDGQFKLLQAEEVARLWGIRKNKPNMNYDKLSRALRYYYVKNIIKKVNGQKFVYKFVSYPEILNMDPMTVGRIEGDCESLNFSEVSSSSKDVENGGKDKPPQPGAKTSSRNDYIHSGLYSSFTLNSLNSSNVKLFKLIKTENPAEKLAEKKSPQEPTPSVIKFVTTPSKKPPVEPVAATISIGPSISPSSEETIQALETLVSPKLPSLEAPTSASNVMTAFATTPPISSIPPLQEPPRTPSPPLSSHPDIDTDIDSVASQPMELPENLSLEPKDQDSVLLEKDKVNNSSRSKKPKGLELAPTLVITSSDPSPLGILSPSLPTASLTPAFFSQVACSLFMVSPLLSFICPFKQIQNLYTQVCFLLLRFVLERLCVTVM
The following applies: protein: recombinant; tags: N-terminal GST; dsDNA, one strand shown. Put shortly: as §1

The target of a further assay is T4, ETV2 (Homo sapiens, UniProt O00321 1-342).
T4 sequence: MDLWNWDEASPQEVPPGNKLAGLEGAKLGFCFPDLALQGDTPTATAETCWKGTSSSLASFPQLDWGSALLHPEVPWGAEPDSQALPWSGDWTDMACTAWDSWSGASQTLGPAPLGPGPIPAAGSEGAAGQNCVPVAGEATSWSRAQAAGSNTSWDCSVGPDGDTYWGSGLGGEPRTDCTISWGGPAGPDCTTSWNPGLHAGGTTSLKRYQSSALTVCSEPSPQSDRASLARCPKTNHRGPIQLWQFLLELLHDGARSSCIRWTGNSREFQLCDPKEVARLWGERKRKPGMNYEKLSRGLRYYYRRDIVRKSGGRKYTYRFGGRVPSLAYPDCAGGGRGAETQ
Conditions: protein: recombinant; tags: N-terminal GST; dsDNA, one strand shown. Put shortly: as §1

A further assay deals with T5, ELF3 (Homo sapiens, UniProt P78545 1-371).
T5 sequence: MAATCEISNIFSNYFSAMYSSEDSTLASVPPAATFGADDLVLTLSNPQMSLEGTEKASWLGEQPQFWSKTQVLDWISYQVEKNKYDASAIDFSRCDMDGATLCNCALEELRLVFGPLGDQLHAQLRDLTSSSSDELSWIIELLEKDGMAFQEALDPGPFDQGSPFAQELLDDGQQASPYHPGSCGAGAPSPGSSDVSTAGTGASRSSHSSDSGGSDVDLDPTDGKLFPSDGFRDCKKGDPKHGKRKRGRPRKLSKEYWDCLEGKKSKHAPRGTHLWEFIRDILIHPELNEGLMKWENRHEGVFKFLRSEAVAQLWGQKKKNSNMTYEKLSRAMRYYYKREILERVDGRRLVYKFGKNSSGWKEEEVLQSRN
Conditions: protein: recombinant; tags: N-terminal GST; dsDNA, one strand shown. Put shortly:
as §1

For a further assay, the target named is CRX (Homo sapiens, UniProt O43186 1-299). The following applies: protein: recombinant; tags: N-terminal GST; dsDNA, one strand shown. Put shortly:
as §1

Another assay has as its target ETV1 (Homo sapiens, UniProt P50549 1-477). The following applies: protein: recombinant; tags: N-terminal GST; dsDNA, one strand shown. The method, boiled down:
as §1

The target in a further assay is T6, ERF (Homo sapiens, UniProt P50548 1-548).
T6 sequence: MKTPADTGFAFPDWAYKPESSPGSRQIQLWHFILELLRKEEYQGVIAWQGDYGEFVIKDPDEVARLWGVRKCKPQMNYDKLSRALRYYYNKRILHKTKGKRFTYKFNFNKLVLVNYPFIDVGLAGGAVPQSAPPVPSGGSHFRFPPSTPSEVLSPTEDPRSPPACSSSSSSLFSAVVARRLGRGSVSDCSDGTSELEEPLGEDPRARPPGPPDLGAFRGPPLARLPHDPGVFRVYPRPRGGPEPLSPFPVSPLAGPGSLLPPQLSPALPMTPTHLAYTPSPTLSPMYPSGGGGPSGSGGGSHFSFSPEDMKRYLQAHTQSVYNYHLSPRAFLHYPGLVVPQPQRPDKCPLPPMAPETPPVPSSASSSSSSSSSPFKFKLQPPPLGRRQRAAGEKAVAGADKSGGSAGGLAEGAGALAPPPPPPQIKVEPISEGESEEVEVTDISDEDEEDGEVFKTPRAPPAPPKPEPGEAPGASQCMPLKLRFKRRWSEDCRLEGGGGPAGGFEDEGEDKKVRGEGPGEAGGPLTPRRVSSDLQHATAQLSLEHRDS
The following applies: protein: recombinant; tags: N-terminal GST; dsDNA, one strand shown. The method, boiled down:
as §1

For another assay, the target named is T7, ETV3L (Homo sapiens, UniProt Q6ZN32 1-361).
T7 sequence: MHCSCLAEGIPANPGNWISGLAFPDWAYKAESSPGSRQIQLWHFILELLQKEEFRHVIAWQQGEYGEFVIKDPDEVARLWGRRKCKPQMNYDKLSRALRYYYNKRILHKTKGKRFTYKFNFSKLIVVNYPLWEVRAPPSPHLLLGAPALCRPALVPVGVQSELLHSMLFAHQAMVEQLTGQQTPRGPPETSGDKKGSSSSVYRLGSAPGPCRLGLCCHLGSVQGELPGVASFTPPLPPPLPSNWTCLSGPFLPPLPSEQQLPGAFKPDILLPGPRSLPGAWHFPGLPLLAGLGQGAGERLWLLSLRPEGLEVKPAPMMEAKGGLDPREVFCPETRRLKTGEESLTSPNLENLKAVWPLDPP
The following applies: protein: recombinant; tags: N-terminal GST; dsDNA, one strand shown. Put shortly:
as §1

For another assay, the target named is T8, ETS2 (Homo sapiens, UniProt P15036 1-469).
T8 sequence: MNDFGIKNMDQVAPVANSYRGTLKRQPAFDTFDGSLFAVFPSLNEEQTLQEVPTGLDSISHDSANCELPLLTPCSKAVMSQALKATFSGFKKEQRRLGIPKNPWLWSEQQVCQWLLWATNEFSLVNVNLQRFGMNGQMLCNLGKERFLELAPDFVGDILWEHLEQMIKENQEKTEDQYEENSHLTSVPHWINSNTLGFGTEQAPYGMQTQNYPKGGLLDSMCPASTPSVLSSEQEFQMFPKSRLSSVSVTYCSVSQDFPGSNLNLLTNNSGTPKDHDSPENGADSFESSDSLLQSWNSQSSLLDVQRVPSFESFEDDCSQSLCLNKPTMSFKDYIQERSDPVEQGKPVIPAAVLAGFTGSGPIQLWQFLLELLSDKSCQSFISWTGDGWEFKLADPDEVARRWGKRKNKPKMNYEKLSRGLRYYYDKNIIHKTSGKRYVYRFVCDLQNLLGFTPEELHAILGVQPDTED
Conditions: protein: recombinant; tags: N-terminal GST; dsDNA, one strand shown. The method, boiled down: as §1

Another assay deals with T9, SPDEF (Homo sapiens, UniProt O95238 1-335).
T9 sequence: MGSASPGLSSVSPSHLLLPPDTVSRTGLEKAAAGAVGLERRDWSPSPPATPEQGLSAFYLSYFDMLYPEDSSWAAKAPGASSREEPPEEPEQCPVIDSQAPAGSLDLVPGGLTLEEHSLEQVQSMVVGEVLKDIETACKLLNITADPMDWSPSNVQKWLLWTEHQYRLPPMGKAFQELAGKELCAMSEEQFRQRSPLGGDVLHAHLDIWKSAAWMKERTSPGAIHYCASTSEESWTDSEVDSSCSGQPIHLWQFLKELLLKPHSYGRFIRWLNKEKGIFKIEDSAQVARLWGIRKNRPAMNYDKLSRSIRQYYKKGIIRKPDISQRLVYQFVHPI
The following applies: protein: recombinant; tags: N-terminal GST; dsDNA, one strand shown. The method, boiled down: as §1

The target of the next assay is T10, ETV7 (Homo sapiens, UniProt Q9Y603 1-341).
T10 sequence: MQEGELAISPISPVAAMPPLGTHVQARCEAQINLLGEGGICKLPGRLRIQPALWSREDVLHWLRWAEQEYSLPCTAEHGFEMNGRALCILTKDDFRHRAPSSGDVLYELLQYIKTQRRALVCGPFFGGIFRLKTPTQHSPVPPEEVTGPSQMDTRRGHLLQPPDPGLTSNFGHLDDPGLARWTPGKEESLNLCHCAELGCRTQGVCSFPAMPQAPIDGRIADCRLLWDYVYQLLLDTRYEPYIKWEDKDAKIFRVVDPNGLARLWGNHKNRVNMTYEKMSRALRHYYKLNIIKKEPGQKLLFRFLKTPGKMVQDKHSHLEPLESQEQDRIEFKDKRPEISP
Conditions: protein: recombinant; tags: N-terminal GST; dsDNA, one strand shown. Put shortly:
as §1

The target of a further assay is T11, ELF5 (Homo sapiens, UniProt Q9UKW6-2 1-255).
T11 sequence: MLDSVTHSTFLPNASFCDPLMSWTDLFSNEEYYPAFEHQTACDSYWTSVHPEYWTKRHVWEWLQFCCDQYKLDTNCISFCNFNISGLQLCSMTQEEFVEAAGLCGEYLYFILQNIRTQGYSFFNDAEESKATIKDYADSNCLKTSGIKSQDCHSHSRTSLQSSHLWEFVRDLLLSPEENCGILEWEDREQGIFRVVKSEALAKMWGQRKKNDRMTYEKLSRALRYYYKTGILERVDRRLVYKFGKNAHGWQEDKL
Conditions: protein: recombinant; tags: N-terminal GST; dsDNA, one strand shown. Put shortly: as §1

Another assay has as its target T12, ETV3 (Homo sapiens, UniProt P41162-2 1-143).
T12 sequence: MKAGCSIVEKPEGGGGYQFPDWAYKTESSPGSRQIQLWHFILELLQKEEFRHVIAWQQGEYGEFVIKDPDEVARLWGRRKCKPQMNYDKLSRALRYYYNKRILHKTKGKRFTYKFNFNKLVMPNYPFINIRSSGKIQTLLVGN
The following applies: protein: recombinant; tags: N-terminal GST; dsDNA, one strand shown. Put shortly: as §1

The target in a further assay is ETV6 (Homo sapiens, UniProt P41212 1-452). Conditions: protein: recombinant; tags: N-terminal GST; dsDNA, one strand shown. The method, boiled down: as §1
ETV6, sequence (P41212 whole entry): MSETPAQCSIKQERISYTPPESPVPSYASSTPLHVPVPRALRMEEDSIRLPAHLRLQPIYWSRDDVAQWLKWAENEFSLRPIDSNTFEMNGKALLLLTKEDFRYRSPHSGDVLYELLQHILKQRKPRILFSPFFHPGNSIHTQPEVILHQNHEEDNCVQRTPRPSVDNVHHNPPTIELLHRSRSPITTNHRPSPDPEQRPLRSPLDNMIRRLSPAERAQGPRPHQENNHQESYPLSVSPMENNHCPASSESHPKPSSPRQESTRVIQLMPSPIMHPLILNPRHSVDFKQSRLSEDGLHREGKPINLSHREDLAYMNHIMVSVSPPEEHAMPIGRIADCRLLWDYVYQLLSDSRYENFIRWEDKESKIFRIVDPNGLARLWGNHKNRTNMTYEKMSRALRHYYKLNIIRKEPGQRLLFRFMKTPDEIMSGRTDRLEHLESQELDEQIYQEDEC

CRX, sequence (O43186 whole entry): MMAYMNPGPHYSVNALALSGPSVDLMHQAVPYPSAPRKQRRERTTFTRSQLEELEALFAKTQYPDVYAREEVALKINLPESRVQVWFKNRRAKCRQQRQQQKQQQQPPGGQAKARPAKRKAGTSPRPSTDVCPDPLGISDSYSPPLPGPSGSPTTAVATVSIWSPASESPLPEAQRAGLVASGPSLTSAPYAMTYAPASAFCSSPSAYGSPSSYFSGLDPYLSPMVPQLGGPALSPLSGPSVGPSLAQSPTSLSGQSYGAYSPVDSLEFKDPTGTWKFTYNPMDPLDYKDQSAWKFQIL
ETV1, sequence (P50549 whole entry): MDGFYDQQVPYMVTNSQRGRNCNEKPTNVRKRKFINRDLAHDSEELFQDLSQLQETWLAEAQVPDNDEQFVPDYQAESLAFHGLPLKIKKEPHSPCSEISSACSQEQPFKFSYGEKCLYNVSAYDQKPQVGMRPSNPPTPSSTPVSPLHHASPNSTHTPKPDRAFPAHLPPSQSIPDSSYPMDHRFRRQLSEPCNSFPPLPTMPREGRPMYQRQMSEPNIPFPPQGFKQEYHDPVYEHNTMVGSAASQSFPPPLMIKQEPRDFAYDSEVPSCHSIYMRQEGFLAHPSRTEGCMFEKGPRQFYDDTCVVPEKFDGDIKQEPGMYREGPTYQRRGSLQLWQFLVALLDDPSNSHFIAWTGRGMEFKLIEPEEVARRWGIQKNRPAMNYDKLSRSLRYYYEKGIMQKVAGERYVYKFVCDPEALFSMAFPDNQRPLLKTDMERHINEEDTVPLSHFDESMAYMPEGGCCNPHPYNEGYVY
HSF1, sequence (Q00613 whole entry): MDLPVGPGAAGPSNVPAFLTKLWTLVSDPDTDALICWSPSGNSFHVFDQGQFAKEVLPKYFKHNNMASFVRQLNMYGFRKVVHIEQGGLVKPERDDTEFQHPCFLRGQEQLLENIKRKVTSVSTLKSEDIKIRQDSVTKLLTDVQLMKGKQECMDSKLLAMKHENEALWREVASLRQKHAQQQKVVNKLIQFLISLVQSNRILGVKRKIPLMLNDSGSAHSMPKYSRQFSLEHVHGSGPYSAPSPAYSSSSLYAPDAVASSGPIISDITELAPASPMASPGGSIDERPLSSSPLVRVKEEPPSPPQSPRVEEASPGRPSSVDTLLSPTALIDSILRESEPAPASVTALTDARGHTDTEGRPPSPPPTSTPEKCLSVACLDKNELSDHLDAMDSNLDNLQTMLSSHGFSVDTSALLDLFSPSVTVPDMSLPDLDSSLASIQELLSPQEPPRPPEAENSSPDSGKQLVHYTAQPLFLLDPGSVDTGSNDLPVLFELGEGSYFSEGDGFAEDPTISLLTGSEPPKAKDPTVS
ETV5, sequence (P41161 whole entry): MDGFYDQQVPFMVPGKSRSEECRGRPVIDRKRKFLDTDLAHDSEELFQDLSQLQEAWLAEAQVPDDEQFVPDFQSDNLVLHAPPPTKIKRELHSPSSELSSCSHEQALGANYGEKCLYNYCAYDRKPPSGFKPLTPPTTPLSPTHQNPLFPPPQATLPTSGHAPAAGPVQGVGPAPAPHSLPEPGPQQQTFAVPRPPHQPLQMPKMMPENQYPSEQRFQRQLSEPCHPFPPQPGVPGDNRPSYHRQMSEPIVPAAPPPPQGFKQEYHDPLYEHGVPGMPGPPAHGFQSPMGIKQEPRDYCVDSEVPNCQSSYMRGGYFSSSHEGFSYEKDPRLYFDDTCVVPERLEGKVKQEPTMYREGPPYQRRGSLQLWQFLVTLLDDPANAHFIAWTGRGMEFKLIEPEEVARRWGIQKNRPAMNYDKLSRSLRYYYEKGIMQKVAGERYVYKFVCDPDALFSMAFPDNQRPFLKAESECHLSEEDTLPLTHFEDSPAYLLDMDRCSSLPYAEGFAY
ELF4, sequence (Q99607 whole entry): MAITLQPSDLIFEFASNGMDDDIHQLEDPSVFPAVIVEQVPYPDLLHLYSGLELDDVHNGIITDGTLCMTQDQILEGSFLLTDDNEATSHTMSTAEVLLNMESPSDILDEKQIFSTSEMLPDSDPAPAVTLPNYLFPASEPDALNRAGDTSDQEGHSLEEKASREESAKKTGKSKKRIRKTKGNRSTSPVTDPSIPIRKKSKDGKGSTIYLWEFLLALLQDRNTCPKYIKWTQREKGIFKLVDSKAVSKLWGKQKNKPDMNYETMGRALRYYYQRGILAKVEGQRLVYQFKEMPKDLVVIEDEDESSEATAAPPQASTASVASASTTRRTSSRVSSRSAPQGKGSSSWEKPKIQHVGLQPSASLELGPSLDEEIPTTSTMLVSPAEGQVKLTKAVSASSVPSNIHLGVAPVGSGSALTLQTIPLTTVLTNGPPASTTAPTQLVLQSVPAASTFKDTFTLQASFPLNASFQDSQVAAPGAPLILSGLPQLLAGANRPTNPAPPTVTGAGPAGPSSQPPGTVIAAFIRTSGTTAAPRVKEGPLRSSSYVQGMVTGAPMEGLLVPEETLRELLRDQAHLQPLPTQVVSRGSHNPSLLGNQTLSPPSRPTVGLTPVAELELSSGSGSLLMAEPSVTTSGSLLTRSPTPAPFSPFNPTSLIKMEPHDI

Take TTAAGG: the binding signal in the assay with FEV is 1.16 fold enrichment (6-mer frequency, TF over GST control); in the assay with ETV5, 1.11 fold enrichment (6-mer frequency, TF over GST control); in the assay with HSF1, 1.67 fold enrichment (6-mer frequency, TF over GST control); with SPIC, 1.23 fold enrichment (6-mer frequency, TF over GST control); with ELF4, 1.14 fold enrichment (6-mer frequency, TF over GST control); with ELK4, 1.25 fold enrichment (6-mer frequency, TF over GST control). Further, the binding signal with ETV2 was 1.23 fold enrichment (6-mer frequency, TF over GST control); in the assay with ELF3 it was 1.2 fold enrichment (6-mer frequency, TF over GST control); in the assay with CRX it was 2.78 fold enrichment (6-mer frequency, TF over GST control); with ETV1, 1.15 fold enrichment (6-mer frequency, TF over GST control); with ERF, 1.16 fold enrichment (6-mer frequency, TF over GST control); with ETV3L, 1.09 fold enrichment (6-mer frequency, TF over GST control). For the same sequence, the binding signal was 1.1 fold enrichment (6-mer frequency, TF over GST control) with ETS2; 1.28 fold enrichment (6-mer frequency, TF over GST control) with SPDEF; 1.12 fold enrichment (6-mer frequency, TF over GST control) with ETV7; 1.26 fold enrichment (6-mer frequency, TF over GST control) in the assay with ELF5; 1.16 fold enrichment (6-mer frequency, TF over GST control) in the assay with ETV3; 1.06 fold enrichment (6-mer frequency, TF over GST control) with ETV6.
